Data as given in the supplement of paper PMC10338343.
± gives the standard deviation. Over roughly 3,700 sequences, “pre-steady-state target cleavage rate” has its median near 0.02; the highest 2% begin near 0.23. For the sample, the highest values were picked, then their nearest neighbours and some sequences at random.

Tested on: MILI (PIWIL2) piRISC loaded with Kctd7 piRNA (26 nt)
Test: pre-steady-state target cleavage rate (min^-1); MIWI and MILI are mouse PIWI proteins and EfPiwi is from a freshwater sponge; tags in brackets are library labels; higher = faster piRNA-guided slicing of the target
Conditions: guide: Kctd7 piRNA 5'p-UGUUAAUCUCUCAGAGAAGGUGACAG; auxiliary factor: 500 nM mouse GTSF1
Method: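 Cleave-'n-Seq: a library of target RNAs (target site embedded in constant flanks, ACAGCATTCCGCGTTAGTGATATCCG... 5' flank; DNA-blocked outside the site) at 0.1 nM was incubated with 1 nM active mouse MILI or MIWI piRISC (synthetic 5'-monophosphorylated piRNA guide) with or without 500 nM mouse GTSF1 at 33 °C for 1 min to 16 h. Uncleaved targets were sequenced and normalised to non-target controls, and the pooled three trials were fitted to a burst-and-steady-state model to give the pre-steady-state cleavage rate (min^-1; k3 is constrained to at most 1e-4). Sequence is the target site only; target names encode pairing extent (gX:gY) and contiguous / 1-mismatch / 2-mismatch / bulge geometry. Fits with R² ≤ 0 are excluded.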

Row | Sequence | pre-steady-state target cleavage rate
1 | UAGUGACUCACCUUCUCUGAGAGAUUUUCA | 0.0728 ± 0.019
2 | UAGUGACAGUGGAACUCUGACAGAUUAUCA | < 0.0001
3 | UAGUGACAGUCCUUCUAUGAGAGAUUAACA | 0.0377 ± 0.013
4 | UAGUCUGUCACCUUCUCUGUGAGUUUAACA | 0.0314 ± 0.0059
5 | UAGUCUGUCACCUUCUCUGAGAGAAUUAACA | 0.32 ± 0.051
6 | UAGUCUGUCACCUUCUCUGAGAGAUUAAUA | 0.118 ± 0.02
7 | UAGUGAGUCACCUUCUCUGAGAGUUUAUGA | 0.275 ± 0.092
8 | UAGUGACAGUGGAAGACUGACAGAUUUACA | < 0.0001
9 | UAGUGAGUCACCCUUCUCUGAGAGAUUAACA | 0.19 ± 0.02
10 | UAGUGAGUACCUUCUCUGAGAGAUUAACA | 0.113 ± 0.014
11 | UAGUGACACACGAUCUCUGAGAGAUUAACA | 0.0352 ± 0.0045
12 | UAGUCUGUCACCAACUCUGAGAGAUUAAGA | 0.047 ± 0.0083
13 | UAGUGACUCACCUUCUCUGAGAGAUUAAACA | 0.251 ± 0.035
14 | UAGUGACUCACCUUCUCUGAGAGAUUAUACA | 0.114 ± 0.021
15 | UAGUGACAGACCUUCUCUGAGACGAUUAACA | 0.0176 ± 0.0081
16 | UAGUGAGUCACCUUCUCUCUGAGAUUAACA | 0.0118 ± 0.0043
17 | UAGUCUGUCUCCUUCUCUGAGAGAUUAAGA | 0.054 ± 0.012
18 | UAGUGACACACCUUCUCAGAGAGAUUAUGA | 0.0269 ± 0.01
19 | UAGUGUGUCACCUUCUCUGAGAGUUUAACA | 0.316 ± 0.078
20 | UAGUCUGUCACCUUCCUGAGAGAUUAACA | 0.0844 ± 0.028
21 | UAGUGACAGUCCUUCUCUGUGAGAUUAACA | 0.033 ± 0.0057
22 | UAGUGUGUCACCUUCUCUGAGAGAUUAAAA | 0.108 ± 0.022
23 | UAGUGAGUCACCUUCUCUGAGAGUUUAUCA | 0.132 ± 0.049
24 | UAGUCUGUCACCUUCUCUGAGAGGUUAACA | 0.198 ± 0.025
25 | UAGUGAGUCACCUUCUCGAGAGAUUAACA | 0.0598 ± 0.015

Row | Sequence | pre-steady-state target cleavage rate
26 | UAGUCUGUCACCUUCUCUGAGAAAUUAACA | 0.143 ± 0.018
27 | UAGUCUGUCACCUUCUUGAGAGAUUAACA | 0.07 ± 0.023
28 | UAGUGUGUCACCUUCUCCGAGAGAUUAACA | 0.373 ± 0.1
29 | UAGUGUGUCACCUUCUCGGAGAGAUUAACA | 0.153 ± 0.017
30 | UAGUGACACACCUUCAGUGAGAGAUUAACA | 0.0881 ± 0.016
31 | UAGUCUGUCACCUUCUCUCAGAGAUUAACA | 0.064 ± 0.0081
32 | UAGUCUGUCCACCUUCUCUGAGAGAUUAACA | 0.15 ± 0.018
33 | UAGUCACUCACCUUCUCUGAGAGAUUAACA | 0.207 ± 0.0095
34 | UAGUGACACACCUUCUCUGAGAGAUUUUCA | 0.064 ± 0.02
35 | UAGUGAGUCACCUUGCUCUGAGAGAUUAACA | 0.351 ± 0.077
36 | UAGUGAGUCACCUUCUGCUGAGAGAUUAACA | 0.264 ± 0.058
37 | UAGUGUGUCACCUUCUCUGAGAGAUCUAACA | 0.306 ± 0.071
38 | UAGUCUGUCACCUUCUCUGAGAGAUUAACC [g2:g26:cont:t1C] | 0.173 ± 0.013
39 | UAGUCUGUCACCUUCUCUGAGAGACUUAACA | 0.145 ± 0.024
40 | UAGUGACACUCCUUCUCUGAGUGAUUAACA | 0.00415 ± 0.0032
41 | UAGUCUGUCACCUUGUCUGAGAGAUUAACA | 0.133 ± 0.016
42 | UAGUGAGUCAGCUUCUCUGAGAGAUUAACA | 0.158 ± 0.013
43 | UAGUGAGUCACCUUCUCUGAGAGAUUACACA | 0.187 ± 0.038
44 | UAGUCUGUCACCUUCUGUGAGAGUUUAACA | 0.0702 ± 0.016
45 | UAGUGAGUGACCUUCUCUGAGAGAUUAUGA | 0.0378 ± 0.011
46 | UAGUGACAGUGCUUCUCUGAGAGAAUUAACA | 0.0127 ± 0.0041
47 | UAGUGUGUCACCUUCUCUGAGAGUUUUACA | 0.14 ± 0.046
48 | UAGUGAGUGACCUUCUCUGAGACAUUAACA | 0.0267 ± 0.0076
49 | UAGUGUGUCACCUUCUGUCAGAGAUUAACA | 0.039 ± 0.0051
50 | UAGUCUGUCACCUUCUCUGAGAGAUUAAACA | 0.147 ± 0.018

Row | Sequence | pre-steady-state target cleavage rate
51 | UAGUGAGUCACCUUGUCUGAGAGAUUUUGA | 0.0161 ± 0.0098
52 | UAGUGACACAGCUUCUCUGAGAGAUAAACA | 0.0211 ± 0.0068
53 | UAGUGUGUCACCUUCUCUGAGAGAUUAACA [g2:g25:cont:t1A] | 0.216 ± 0.015
54 | UAGUGACUCACCUUCUCUGAGAGAUUAUGA | 0.0729 ± 0.012
55 | UAGUGUGUCACCUUCUCUGAGAGAUUGACA | 0.25 ± 0.063
56 | UAGUCUGACACCUUCUCUGAGAGUUUAACA | 0.109 ± 0.016
57 | UAGUGACACACCUUCUCUGAGAGAUUAUGA | 0.0394 ± 0.012
58 | UAGUGAGUCACCUUCUCUGAGAGUUAACA | 0.253 ± 0.077
59 | UAGUGAGUCACCUUCUCUGAGAUAUUAACA | 0.115 ± 0.017
60 | UAGUGACUCACCUUCUCUGAGAGAGUUAACA | 0.118 ± 0.017
61 | UAGUGACUCACGUUCUCUGAGAGAUUUACA | 0.0554 ± 0.015
62 | UAGUGACUCACCUUCUGUGACAGAUUAACA | 0.0678 ± 0.011
63 | UAGUGAGUGACCUUGUCUGAGAGAUUAACA | 0.0726 ± 0.014
64 | UAGUGUGUCACCUUCUCUGAGAGUAAAACA | 0.194 ± 0.057
65 | UAGUCUGUCACCUUCUCUGAGAGAUUAACU [g2:g26:cont:t1U] | 0.244 ± 0.026
66 | UAGUGAGUCACCUUCUCUGAGAGUUAAACA | 0.297 ± 0.086
67 | UAGUGAGUCACCUUCUCUGAGAGAUUAACG [g2:g24:cont:t1G] | 0.284 ± 0.021
68 | UAGUCUGUCACCUUCUCUGAGAGAUAAACA | 0.132 ± 0.022
69 | UAGUCUGUCACCUUCUCUGAGAGUUUAACA | 0.238 ± 0.04
70 | UAGUGACAGACCUUCUCUGAGAGAUUCAACA | 0.177 ± 0.04
71 | UAGUGAGUCACCUUCUCUGAGAGAUUAACU [g2:g24:cont:t1U] | 0.288 ± 0.038
72 | UAGUGACAGACCUUCUCUGAGAGAUUAGCA | 0.0252 ± 0.013
73 | UAGUGAGUCACCUUCUCUGAGAGAUAAACA | 0.249 ± 0.052
74 | UAGUGACAGUGGAAGAGUGAGGAGAUUAACA | < 0.0001
